PKA inh: blocks human protein kinase A activity; inhibition, % at 6 µM; P17612; PKA Kemptide phosphorylation, Kinase-Glo ATP luminescence; 0.1% of 65,000 active;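 active = inhibition above the screen-wide mean inhibition plus 3 SD, cut at about 21% in these data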
D1 allo mod: allosteric modulators of human D1 dopamine receptor; 5.9% of 58,000 active; HEK293 D1, CRE-luciferase, dopamine EC30 potentiation; actives deviate in either direction; B-score at 10 µM;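 active = luminescence count or its row- and column-corrected plate score outside the 99.7% band of the plate's sample wells, on either side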
hDAT+cocaine: human DAT dopamine uptake with cocaine, either direction; Q01959; LLC-PK1 hDAT cells, [14C]-dopamine uptake with cocaine IC80; actives deviate in either direction; B-score at 10 µM; 1.3% of 110,000 active;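 active = Z score or B-score, a plate-position-corrected score, falls beyond the plate's 99.7% confidence bounds, in either direction; inactive = both scores lie inside the 99.7% bounds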
ROCK2 inh: blocks human Rho kinase 2 activity; inhibition, % at 6 µM; 0.35% of 60,000 active; purified ROCK2, Kinase-Glo ATP depletion luminescence; AID 604; O75116;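 active = inhibition above the screen-wide mean inhibition plus 3 SD, cut at about 18% in these data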
JNK3 blocker: JNK3 (human) kinase inhibition | P53779 | purified JNK3 kinase activity, HTS | inhibition, % at 8 µM | 0.61% of 60,000 active | AID 746; in the data active = inhibition above about 17%
Target sequence (P53779 whole entry, looked up): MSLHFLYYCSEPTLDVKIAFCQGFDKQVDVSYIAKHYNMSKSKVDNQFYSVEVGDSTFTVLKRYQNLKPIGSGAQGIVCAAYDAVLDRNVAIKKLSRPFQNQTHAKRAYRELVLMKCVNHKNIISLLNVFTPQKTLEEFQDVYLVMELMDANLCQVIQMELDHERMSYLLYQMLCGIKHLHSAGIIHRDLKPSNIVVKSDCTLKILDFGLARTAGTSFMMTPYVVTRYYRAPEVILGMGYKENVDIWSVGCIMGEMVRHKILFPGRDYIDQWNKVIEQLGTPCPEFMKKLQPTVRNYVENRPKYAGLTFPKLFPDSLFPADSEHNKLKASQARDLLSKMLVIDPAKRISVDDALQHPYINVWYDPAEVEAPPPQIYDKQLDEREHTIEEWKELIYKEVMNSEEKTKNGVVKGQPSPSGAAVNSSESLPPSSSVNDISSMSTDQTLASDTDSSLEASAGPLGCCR
A number is an active result; . = inactive; / = no result shown. The sample as a whole holds a higher share of hits than the screen did.

SMILES	PKA inh	D1 allo mod	hDAT+cocaine	ROCK2 inh	JNK3 blocker
O=C(NCCO)C(F)(F)C(F)(F)C(F)(F)OC(F)(C(=O)NCCO)C(F)(F)F (configuration not stated)	/	/	.	/	/
Cc1ccc(C)c(Cn2nnc3c(=O)[nH]c(C4CCCN(C(=O)C5CCCCC5)C4)nc32)c1 (configuration not stated)	.	.	3.97	.	.
CC1(C)Cc2c(sc3c2c(=N)n(Cc2ccco2)c(=O)n3CC(=O)Nc2ccc(Cl)cc2)CO1	.	/	2	.	.
O=P(COCCOCP(=O)(c1ccccc1)c1ccccc1)(c1ccccc1)c1ccccc1	/	/	.	/	/
O=C(NCCCN1CCN(c2ccc(F)cc2)CC1)c1cccc(N2CCCC2=O)c1	.	-6.1	.	.	.
O=C(NC1CCC(NC(=O)C(F)(F)C(F)F)CC1)C(F)(F)C(F)F (configuration not stated)	.	-3.2	.	.	.
O=C(O)CCC(=O)N1CCN(c2nc(-c3ccccc3Cl)c3cc(Br)ccc3n2)CC1	/	/	3	/	/
CC(=O)c1cccc(NC(=O)Nc2c(C)nn(C)c2C)c1	.	.	2.09	.	.
OCCOCCn1c(C(CO)Nc2nc(-c3ccc(F)cc3)cs2)nc2ccccc21 (configuration not stated)	/	/	.	/	/
O=C(C1CCCCC1)N1CCCC(c2nc3c(nnn3Cc3ccccc3)c(=O)[nH]2)C1 (configuration not stated)	.	/	2.37	.	.
Cn1c(Cn2nnc(-c3ccccc3)n2)nnc1SCc1ccccc1Cl	/	/	.	/	/
COc1ccc2c(CSc3nc4nc(C)cc(C)n4n3)cc(=O)oc2c1	.	.	.	.	.
CC(C)OCCCNc1nc2c([nH]1)c(=O)n(C)c(=O)n2C	.	.	.	.	.
CCOC(=O)CN(C(=O)CSc1nnc(Cc2ccccc2)n1-c1ccc(C)cc1)c1ccccc1	/	/	2.7	/	/
O=C(NCCCNC(=O)C(F)(F)C(F)F)C(F)(F)C(F)F	.	.	.	.	.
Cc1ccccc1-c1nc(CN2CCC(C(=O)NCCCN3CC(C)CC(C)C3)CC2)c(C)o1 (configuration not stated)	.	.	.	.	.
C=C1CC2C(=O)N(Cc3ccccc3)C(C(=O)OCC)(C(=O)OCC)C1N2C(=O)OC(C)(C)C (configuration not stated)	/	/	.	/	/
CCn1cc(C(=O)O)c(=O)c2cc(F)c(N3CCN(C)CC3)cc21	/	/	.	/	/
CCCNC(=O)CN(CCc1ccccc1)S(C)(=O)=O	/	/	.	/	/
c1ccc(OCCCc2nc(-c3ccncc3)no2)cc1	.	.	.	18.3	.
CC1=C(C#N)C(Nc2cc(C)ccn2)(C(F)(F)F)C(=O)N1 (configuration not stated)	/	/	.	/	/
Cc1ccc(NC(=O)Cn2cccc2)c(C)c1	/	/	.	/	/
CC(=O)Nc1ccc(OCC(O)CN2CCN(c3cccc(Cl)c3)CC2)cc1 (configuration not stated)	.	-3.1	.	.	.
COc1ccc(OCc2cccc(C(=O)O)c2)cc1	.	-10.7	.	.	.
COC(=O)c1c(N)n(-c2cc(OC)cc(OC)c2)c2nc3ccccc3nc12	.	3.31	/	.	.
SMILES	PKA inh	D1 allo mod	hDAT+cocaine	ROCK2 inh	JNK3 blocker
O=C(CN1C(=O)NC2NC(=O)NC21)NC1CCCCC1 (configuration not stated)	.	.	/	.	.
COC(=O)CNc1c(-c2ccccn2)nc2ccc(Br)cn12	.	.	-7.16	/	/
CCS(=O)(=O)n1nc(-c2ccc(Cl)cc2)nc1SC	/	/	.	/	/
COc1cc(CC(=O)Nc2nccs2)cc(OC)c1OC	.	.	.	.	23.2
O=C(CNC(=O)c1ccc(Br)o1)Nc1cccc(-c2cnc3ccccc3n2)c1	.	.	.	.	20
COc1ccc(N2CCN(C(=O)c3cc4c(-c5cccc(OC)c5)nn(C)c4s3)CC2)cc1	.	.	2	.	.
CS(=O)(=O)N1CCC(C(=O)Nc2ccc3c(c2)OCCO3)CC1	/	/	.	/	/
Cc1ccc(/C=[N+](/[O-])C2SC(=S)N(C)C2(C)C)cc1 (configuration not stated)	/	/	.	/	/
CCNC(=S)Nc1ccc(Oc2ccccc2)cc1	/	/	-2.75	/	/
Cc1ccc(C2CC(=O)Nc3cc4c(cc32)OCO4)o1 (configuration not stated)	/	/	.	/	/
Cc1cc(C)n2cc(CSc3nc4cc(Cl)ccc4o3)nc2n1	.	.	4	.	.
Cc1ccc2nc(N3CCN(Cc4ccc(F)cc4)C3=O)c(C)cc2c1	.	.	2.2	.	.
C=CCn1c(SCC(=O)Nc2nnc(CC)s2)nnc1-c1cccnc1	/	/	.	/	/
CC(C)(C)c1cnnn1-c1ccc(C=O)cc1	/	/	-2.73	/	/
CC(C)(C)N1C(=O)Cc2c1nc(N)c1c(N)nc(N3CCCCC3CO)c(C#N)c21 (configuration not stated)	.	.	-4.2	.	.
N#Cc1c(N)nc2c(c1-c1ccco1)CCCCC2	.	.	.	.	31.6
COC(=O)CSc1nc(NCC(C)C)nc(N2CCOCC2)n1	.	.	.	.	.
CCn1cc(C(=O)NC2CCC(C)CC2)c(=O)c2cc(S(=O)(=O)N3CCCCC3)ccc21 (configuration not stated)	.	.	2.2	.	.
O=C(CCS(=O)(=O)c1cccc2nsnc12)NCc1ccccc1	.	.	-8.19	/	/
O=C(COc1ccccc1)Nc1nnc(-c2ccc(Cl)s2)o1	.	.	.	.	.
Cc1cccnc1Nc1nc(-c2ccc(O)cc2)cs1	/	/	4.6	/	/
CCOC(=O)CNc1c(-c2ccc(O)cc2)nc2ccc(Cl)cn12	.	-4.4	.	.	.
O=C(c1cc2ccccc2oc1=O)N(Cc1cccs1)Cc1ccccc1Cl	/	/	2.5	/	/
COC(=O)CSC1=C(C#N)C(c2cccc(F)c2)CC(=O)N1 (configuration not stated)	.	.	.	.	.
CN(CC1CCCO1)S(=O)(=O)c1ccc(C(=O)Nc2nc3cc4c(cc3s2)OCO4)cc1 (configuration not stated)	.	-4.35	/	.	.
SMILES	PKA inh	D1 allo mod	hDAT+cocaine	ROCK2 inh	JNK3 blocker
Cc1nnc(SC(=O)N2c3ccccc3Sc3ccccc32)s1	.	-3.26	.	.	.
COc1ccc(OC)c(NC(=O)CSc2nnc(-c3ccco3)n2-c2ccccc2)c1	.	/	.	.	.
Cc1[nH]c(=O)c(C#N)c2c1CSC(C)(C)C2	/	/	-2.49	/	/
CCOc1ccc(NC(=O)C(C)Oc2ccccc2C(=O)Nc2cccc(Cl)c2Cl)cc1 (configuration not stated)	/	/	.	/	/
CCOC(=O)c1ccc2ncc(C(=O)OCC)c(NCCN(C)C)c2c1	.	2.9	.	.	.
O=C(Nc1ccc(Cl)cc1)Nc1cccnc1	/	/	-2.33	/	/
O=C(O)COc1ccc(S(=O)(=O)c2ccc(OCC(=O)O)cc2)cc1	.	.	/	.	.
CCOc1ccc(C(=O)N2CCCC2)cc1	/	/	5.88	/	/
CCOC(=O)C1CCCN(C(=S)Nc2ccc(C)cc2C)C1 (configuration not stated)	/	/	.	/	/
CCOC(=O)N1CCC(Nc2ccc3nnc(-c4ccccc4)n3n2)CC1	.	-2.98	.	.	.
c1ccc2c(N3CCCCCC3)nc(-c3ccncc3)nc2c1	/	/	.	/	/
O=S(=O)(c1ccccc1)c1nc(-c2cccs2)oc1NCCCn1ccnc1	.	.	2.5	.	.
CCOC(=O)N1CCN(C(=O)CN(c2ccc(Cl)c(C(F)(F)F)c2)S(C)(=O)=O)CC1	.	.	.	/	/
COc1cccc(-c2nnc(SCC(=O)Nc3cc(C)on3)n2C)c1	/	/	.	/	/

Compound activity from PubChem.
